According to PubChem BioAssay (NCI):
This is part of a sample that, as a whole, favours compounds with a hit. Of some 79,000 tested, about 15% had one in any assay. No stated cut-off is given here; in the data, active means growth inhibition above about 70%; inactive means the rest.

Columns and labels:
[1] = NCI Yeast Anticancer Drug Screen. Data for the rad50 strain (AID 155);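 further: 0% = growth of vehicle-only cultures of the same strain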; settings: S. cerevisiae rad50 strain growth inhibition, active compounds read high; at 50.0 µM unless noted
In short: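 Yeast carrying a defined DNA repair defect were exposed to test compounds, and growth was compared with vehicle-treated controls to give percent inhibition.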

[2] = NCI Yeast Anticancer Drug Screen. Data for the mec2-1 strain (AID 157); settings: S. cerevisiae mec2-1 strain, active compounds read high; at 50.0 µM unless noted
In short: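 Readout is yeast growth inhibition, normalised to vehicle-treated controls, in the mec2-1 strain exposed to compound.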

[3] = NCI Yeast Anticancer Drug Screen. Data for the sgs1 mgt1 strain (AID 161);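 further: 0% = growth of cultures given vehicle only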; settings: S. cerevisiae sgs1 mgt1 strain, active compounds read high; at 50.0 µM unless noted
In short: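 Compounds are added to genetically altered yeast, and growth is compared with cultures given vehicle alone to give percent inhibition.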

[4] = NCI Yeast Anticancer Drug Screen. Data for the cln2 rad14 strain (AID 165);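 further: 0% = growth equal to vehicle treated cultures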; settings: S. cerevisiae cln2 rad14 strain, active compounds read high; at 50.0 µM unless noted
In short: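 Relative to vehicle controls, growth inhibition of compound-treated cln2 rad14 yeast was recorded.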

[5] = NCI Yeast Anticancer Drug Screen. Data for the bub3 strain (AID 167); settings: S. cerevisiae bub3 mutant strain, active compounds read high; at 50.0 µM unless noted
In short: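 Compounds were applied to a genetically altered yeast strain carrying a cell-cycle control defect. Growth inhibition was scored against vehicle-treated controls.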

[6] = NCI Yeast Anticancer Drug Screen. Data for the mlh1 rad18 strain (AID 175); settings: S. cerevisiae mlh1 rad18 strain growth inhibition, active compounds read high; at 50.0 µM unless noted
In short: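 Test agents were incubated with a yeast strain of defined genotype (DNA damage repair defect). Inhibition of growth was derived by comparison with vehicle-exposed cultures.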

Measured: growth inhibition

Cc1c(CCCl)c(N=P(c2ccccc2)(c2ccccc2)c2ccccc2)n2c(nc3ccccc32)c1C#N
inactive: [1] 29.1% | [2] -2.1% | [3] -7.75% | [4] 12.5% | [5] -5.05% | [6] 18.6%

CCOC(=O)C/C(=N\NC(=O)c1ccccc1O)C(=O)OCC
inactive: [1] 5.8% | [2] 1.95% | [3] 5.85% | [4] 0.9% | [5] 3.3% | [6] 29.9%

O=C(C[n+]1ccccc1CO)c1ccc(-c2ccccc2)cc1
inactive: [1] 26.2% | [2] -6.4% | [3] 17.2% | [4] -4.85% | [5] 6.5% | [6] 5.4%

COC(=O)c1cc(Br)cc(Br)c1N
inactive: [1] 26.1% | [2] -12.9% | [3] 0.3% | [4] -35.1% | [5] 3.6% | [6] 32.4%
